Source: PubChem
ELG1 repair inh – blocks ELG1-dependent DNA repair in HEK293T cells | HEK293T ELG1-luciferase reporter, luminescence, 16 h; DNA damage induced by 5-fluorouridine | Potency, µM (highest dose often 46.1 µM), actives largely listed as inhibitors | 330,000 compounds, 2.3% hits | AID 504467; note: nearly all actives have a fitted effect of over 55% in size
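Cells (2,000 per well) received 5-fluorouridine plus test compound or DMSO and were incubated 16 hr at 37 °C, 5% CO2. Luciferase activity was read by luminescence 30 min after ONE-Glo addition; signal suppression marked inhibition of damage-induced ELG1 function.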
ELG1 genotoxic – induces genotoxicity in HEK293T cells with luciferase-tagged ELG1 | HEK293T ELG1-luciferase reporter, luminescence, 16 h | Potency, µM (series often up to 46 µM), most hits filed as activators | 330,000 compounds, 1.3% hits | AID 504466; note: nearly all actives have a fitted effect of over 60% in size
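ELG1-luciferase HEK293T cells, 2,000/well; compound pinned in; 16 hr, 37 °C, 5% CO2; ONE-Glo, 30 min RT; luminescence on CCD imager.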
FLuc counter – counter-screen for miR-21 project: firefly luciferase inhibitors or activators. purified FLuc, Km substrates, luminescence inhibition. 360,000 compounds, 6.9% hits. Potency, µM (highest dose often 57.5 µM), usual class: inhibitors; note: nearly all actives have a fitted effect of over 55% in size
Target sequence (P08659 whole entry, looked up): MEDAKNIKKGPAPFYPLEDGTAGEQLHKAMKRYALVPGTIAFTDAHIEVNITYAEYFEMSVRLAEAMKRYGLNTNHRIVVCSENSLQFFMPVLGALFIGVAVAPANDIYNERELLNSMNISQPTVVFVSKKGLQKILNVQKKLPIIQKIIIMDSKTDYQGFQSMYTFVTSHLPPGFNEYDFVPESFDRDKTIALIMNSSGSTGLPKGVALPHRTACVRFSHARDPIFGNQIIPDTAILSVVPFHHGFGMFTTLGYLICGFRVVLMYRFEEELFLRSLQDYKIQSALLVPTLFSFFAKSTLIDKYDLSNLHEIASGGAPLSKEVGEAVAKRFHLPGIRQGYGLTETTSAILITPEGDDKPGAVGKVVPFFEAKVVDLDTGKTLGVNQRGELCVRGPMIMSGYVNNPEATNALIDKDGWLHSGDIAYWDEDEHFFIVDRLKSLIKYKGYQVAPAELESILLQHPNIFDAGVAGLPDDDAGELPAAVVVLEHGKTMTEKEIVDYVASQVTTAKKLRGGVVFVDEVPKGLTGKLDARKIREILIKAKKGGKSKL
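Purified P. pyralis luciferase (10nM final) with 10uM D-luciferin and 10uM ATP (Km levels) in 50mM Tris acetate pH 7.5, 10mM Mg acetate, 0.01% Tween-20, 0.05% BSA; qHTS 6-point titration, ~60 µM downward; luminescence read.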
SMN2 splice enh – SMN2 splice variant enhancement; HEK293 SMN2-luciferase splicing reporter, luminescence, 30-36 h; Potency, µM (top dose mostly 46.1 µM), actives largely listed as activators; 210,000 compounds, 2.8% hits; note: nearly all actives have a fitted effect of over 55% in size
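HEK293 cells carry an SMN2 minigene-luciferase reporter in which exon 7 inclusion puts luciferase in frame. Cells were seeded at 2000 cells/well, attached for 10-12 hours, then exposed to compounds for 30-36 hours at 37C before ONE-Glo luminescence.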
Rab9 prom act – activates the Rab9 promoter | Huh7 Rab9 promoter-luciferase reporter, luminescence, 24 h | Potency, µM (series often up to 9.22 µM), usual class: activators | 320,000 compounds, 2.8% hits | AID 485297; note: nearly all actives have a fitted effect of over 60% in size
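Measured in stably transfected Huh7 cells bearing a Rab9 promoter–luciferase construct: 24 h compound treatment at 37 °C, followed by luminescence detection.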
NPC1 prom act – NPC1 promoter activation; AID 485313; 320,000 compounds, 2.4% hits; Potency, µM (highest dose often 9.22 µM), most hits filed as activators; Huh7 NPC1 promoter luciferase reporter, 24 h; note: nearly all actives have a fitted effect of over 60% in size
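In 1536-well qHTS, Huh7 cells harboring an NPC1 promoter–luciferase construct received compound for 24 h; activation was quantified by luminescence following luciferase reagent addition.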
Hits are given with their value; [ ] = dose if it differs, or a comment. Only some compounds are listed: those with a hit (about 9.2% of all), similar ones and a draw of the others. Calls come from the whole dose curve; as a rule, active = well fitted curve in the direction sought with a large enough effect; inconclusive = small, poorly fitted or top-dose-only effect, or another doubt; inactive = no such curve, though single readings can be large; an effect the other way counts as inactive or inconclusive.

How did O=C(NC1CCCCC1)c1ccc(Cn2c(SCc3cccc(F)c3)nc3cccnc32)cc1 do in these assays?
FLuc counter: inactive

How did O=C(Nc1ccc(N2CCOCC2)cc1)c1cc2c(s1)CCCCC2 do in these assays?
ELG1 repair inh: inactive; ELG1 genotoxic: inactive; FLuc counter: 19µM; SMN2 splice enh: inactive; Rab9 prom act: inactive; NPC1 prom act: inactive

Results for CCOC(=O)C(=O)Nc1ccc(Oc2ccccc2)cc1 ?
ELG1 repair inh: inactive; ELG1 genotoxic: inactive; FLuc counter: 15µM; SMN2 splice enh: inactive; Rab9 prom act: inactive; NPC1 prom act: inactive

What do the screens show for `COc1cccc(-c2cc(C(=O)NCc3ccc(F)cc3)no2)c1`?
FLuc counter: inactive; SMN2 splice enh: inactive

How did O=S(=O)(c1cccc2c(I)cccc12)N1CCCNCC1 do in these assays?
SMN2 splice enh: inactive; Rab9 prom act: inactive; NPC1 prom act: inactive

What do the screens show for `CCC(=O)N1CCN=C1SCc1c(F)cccc1Cl`?
ELG1 repair inh: inactive; ELG1 genotoxic: inactive; FLuc counter: inactive; Rab9 prom act: inactive; NPC1 prom act: inactive

How did Clc1ccc(-c2noc(CN3CCCC3)n2)cc1 do in these assays?
ELG1 repair inh: inconclusive; ELG1 genotoxic: 10µM; FLuc counter: 19µM; SMN2 splice enh: inconclusive; Rab9 prom act: inconclusive; NPC1 prom act: inconclusive

How did C[C@@H](CCc1ccc(O)cc1)NCCc1ccc(O)c(O)c1 do in these assays?
SMN2 splice enh: inactive

How did O=C(O/N=C1/CCCc2occc21)c1ccc(F)cc1 do in these assays?
ELG1 repair inh: inactive; ELG1 genotoxic: inactive; FLuc counter: 1.9µM; SMN2 splice enh: inactive; Rab9 prom act: inactive; NPC1 prom act: inactive

Results for Cc1ccc(C(=O)O/N=C(\N)Cc2ccc([N+](=O)[O-])cc2)c(Cl)c1 ?
ELG1 repair inh: inconclusive; ELG1 genotoxic: inactive; FLuc counter: 21.3µM; Rab9 prom act: inactive; NPC1 prom act: inactive

Results for CCN(C(=O)c1ccco1)c1nnc(-c2ccc(OC)cc2)s1 ?
ELG1 repair inh: inconclusive; ELG1 genotoxic: inconclusive; FLuc counter: 0.953µM; SMN2 splice enh: 12.6µM; Rab9 prom act: 1.78µM; NPC1 prom act: inconclusive

Results for CCCn1cc(NC(=O)c2cc(-c3ccccc3)on2)cn1 ?
ELG1 repair inh: inconclusive; ELG1 genotoxic: 23.1µM; FLuc counter: 13.5µM; SMN2 splice enh: inactive; Rab9 prom act: inconclusive; NPC1 prom act: inactive

Results for CCOc1cc2c(C#N)c(N3CCCCC3)nc(N)c2c(N)n1 ?
ELG1 repair inh: inactive; ELG1 genotoxic: inconclusive; FLuc counter: 15.1µM; SMN2 splice enh: inactive; Rab9 prom act: inconclusive; NPC1 prom act: inactive

Results for C/C(=N\NC(=O)c1cc(Cl)ccc1O)c1ccc(Br)s1 ?
ELG1 repair inh: inconclusive; ELG1 genotoxic: inactive; FLuc counter: 6.7µM; SMN2 splice enh: 4µM; Rab9 prom act: 3.5µM; NPC1 prom act: 4µM

How did O=C(CSc1nccn1Cc1ccco1)Nc1ccccc1F do in these assays?
ELG1 repair inh: inactive; ELG1 genotoxic: inconclusive; FLuc counter: inconclusive; Rab9 prom act: inactive; NPC1 prom act: inconclusive

Results for CCOC(=O)N1CCN(C(=O)c2sc3nc(-c4ccc(F)cc4)cn3c2C)CC1 ?
ELG1 repair inh: 21µM; ELG1 genotoxic: inactive; FLuc counter: inactive; SMN2 splice enh: inactive; Rab9 prom act: inactive; NPC1 prom act: inactive

What do the screens show for `COC(=O)c1ccc(Cn2nnc3c(=O)[nH]c(C4CCN(S(=O)(=O)c5cc(C)ccc5C)CC4)nc32)cc1`?
ELG1 repair inh: inactive; ELG1 genotoxic: inactive; FLuc counter: inactive; Rab9 prom act: inactive; NPC1 prom act: inactive

Results for Cc1cccc2cc(CN(CCN3CCCC3)C(=O)NC3CCCCC3)c(=O)[nH]c12 ?
ELG1 repair inh: inactive; ELG1 genotoxic: inactive; FLuc counter: inactive; SMN2 splice enh: inactive; Rab9 prom act: inactive; NPC1 prom act: inactive

How did O=C(c1cc(-c2ccc(Cl)cc2)on1)N1CCCC1 do in these assays?
ELG1 repair inh: inconclusive; ELG1 genotoxic: 2.9µM; FLuc counter: 2.1µM; Rab9 prom act: 0.45µM; NPC1 prom act: 0.56µM

Results for Cc1nc(-c2ccc(O)c(O)c2)cs1 ?
ELG1 repair inh: inconclusive; ELG1 genotoxic: inactive; FLuc counter: inactive; SMN2 splice enh: inactive; Rab9 prom act: inactive; NPC1 prom act: inactive

Results for CCc1ccc(/C=C2\SC(=S)N(CCCC(=O)Nc3ccc(C(=O)O)cc3)C2=O)cc1 ?
ELG1 repair inh: inconclusive; ELG1 genotoxic: inactive; FLuc counter: 4.8µM; Rab9 prom act: inactive; NPC1 prom act: inactive

Results for O=C(COC(=O)c1ccco1)NCc1ccc(Cl)cc1Cl ?
ELG1 repair inh: inactive; ELG1 genotoxic: inactive

Results for COc1ccccc1C/C(N)=N/OC(=O)COc1ccccc1C ?
FLuc counter: inactive; Rab9 prom act: inactive; NPC1 prom act: inactive

Results for CCCc1nnc(NC(=O)CC(=O)Nc2ccccc2C(=O)O)s1 ?
ELG1 repair inh: inconclusive; ELG1 genotoxic: inactive; FLuc counter: 19µM; SMN2 splice enh: inactive; Rab9 prom act: inactive; NPC1 prom act: inactive

Results for Cn1cnc2cc(OC(=O)c3ccccc3)ccc21 ?
ELG1 repair inh: inactive; ELG1 genotoxic: inactive; FLuc counter: 19µM; SMN2 splice enh: inactive; Rab9 prom act: inactive; NPC1 prom act: inactive

How did CC(C)c1ccccc1NC(=O)Cn1c(/C=C/c2ccccc2)nc2ccccc21 do in these assays?
ELG1 repair inh: inconclusive; ELG1 genotoxic: inconclusive; FLuc counter: 21µM; Rab9 prom act: inactive; NPC1 prom act: inactive

Results for C1=C(c2ccc(-c3ccccc3)cc2)Nc2ncnn2C1c1ccco1 (centres undefined) ?
ELG1 repair inh: inconclusive; ELG1 genotoxic: inactive; FLuc counter: 21µM; SMN2 splice enh: inactive; Rab9 prom act: 3.2µM; NPC1 prom act: 2.8µM

How did Cc1ccc(C(=O)c2ccccc2C(=O)OCC(=O)NCCc2ccc(Cl)cc2Cl)cc1 do in these assays?
ELG1 repair inh: inactive; ELG1 genotoxic: inactive; FLuc counter: inactive; SMN2 splice enh: inactive; Rab9 prom act: inactive; NPC1 prom act: inactive

What do the screens show for `Cc1cc(NC(=O)COc2ccc(C(C)(C)C)cc2)no1`?
ELG1 repair inh: inconclusive; ELG1 genotoxic: inactive; FLuc counter: inconclusive; Rab9 prom act: inactive; NPC1 prom act: inactive

What do the screens show for `COc1ccc2c(c1)CC/C2=N\OC(=O)c1cccc(C)c1`?
ELG1 repair inh: inconclusive; ELG1 genotoxic: inconclusive; FLuc counter: 1.5µM; SMN2 splice enh: inactive; Rab9 prom act: inconclusive; NPC1 prom act: 3.5µM
